From PubChem BioAssay come the findings set out here.

By viability is commonly meant a read-out of living cells in per cent, often relative to untreated cells.

Where “and” joins values, the source holds several entries; their conditions need not be identical. Equal entries are not always repeated. Calls of active or inactive are those of the source. No stated cut-off is given here; in the data, active means parasite load remaining mostly below about 12% (no sharp cut-off); inactive means mostly above about 10%.

This assay in a line: liver-stage malaria parasite growth inhibition, primary screen, cell-based, HepG2, luciferase luminescence, HepG2 viability (AID 624349).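 Further: 100% = mean of DMSO negative control wells on the same plate.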 The conditions noted are these: P. berghei liver stage in HepG2, luciferase luminescence, concentration not given here; parasite load remaining: stronger effect = lower value; viability: measured here: HepG2 viability without parasites.
`COC(=O)[C@H]1[C@H]2C[C@@H]3c4[nH]c5cc(OC)ccc5c4CCN3C[C@H]2C[C@@H](OC(=O)/C=C/c2cc(OC)c(OC)c(OC)c2)[C@@H]1OC`: the parasite load remaining is 26.9% (inactive) and 41.8% (inactive); the viability was 94.2% and 77.7%.
In the case of `COc1cc(=O)n(C)c2c(OCC(O)C(C)(C)O)cccc12` (configuration not stated), the parasite load remaining is 88% (inactive) and the viability came to 97.7%.
For the molecule `CCC[C@@H]1C[C@@H](C(=O)N[C@@H]([C@H]2O[C@H](SC)[C@H](O)[C@@H](O)[C@@H]2O)[C@@H](C)O)N(C)C1`, the parasite load remaining is 53.4% (inactive) and 46.6% (inactive); the viability was 129% and 47.8%.
As for `COc1c2c(nc3ccccc13)OC(C(C)(O)CO)C2` (configuration not stated), the parasite load remaining was 78.4% (inactive) and the viability worked out at 73.1%.
`NCCC(=O)NCCc1cnc[nH]1`: the parasite load remaining is 133% (inactive) and 73.6% (inactive); the viability is 94% and 70.5%.
On to `O[C@@H]1[C@@H](O)C=C2CCN3Cc4cc5c(cc4[C@H]1C23)OCO5` (some centres not stated), for which the viability was found to be 101% and the parasite load remaining was -0.065% (active).
